Assay [1] is described as follows: qHTS RealTime-Glo MT Cell Viability Assay in HEK293 cells - 16 hour (AID 1224872). Also: nearly all actives have a fitted effect of over 50% in size. Also: potency is read from the fitted curve at half-maximal effect. As to activity change, negative = cytotoxicity: top concentration of the series differs between compounds. An outline of the steps:
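HEK293 cells seeded with NanoLuc/prosubstrate reagent, rested 5 h at 37 C, then dosed and kept at 37 C up to 40 h. Nonlytic real-time luminescence from viable cells read at 0, 8, 16, 24, 32 and 40 h.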

Assay [2] is described as follows: qHTS RealTime-Glo MT Cell Viability Assay in HepG2 cells - 8 hour (AID 1224873). Also: nearly all actives have a fitted effect of over 55% in size. In a few lines:
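HepG2 cells mixed with RealTime-Glo MT reagents (NanoLuc plus cell-permeant prosubstrate) were seeded at 600 cells/well, incubated 5 h at 37 C/5% CO2, then pinned with compounds in DMSO; nonlytic luminescence tracked viability during 40 h treatment.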
(In qHTS, concentration-response curves come from the screen itself.)

A short description of assay [3]: qHTS RealTime-Glo MT Cell Viability Assay in HEK293 cells - 40 hour (AID 1224874). Also: nearly all actives have a fitted effect of over 50% in size. Also: potency is read from the fitted curve at half-maximal effect. To be noted: RealTime-Glo luminescence; max response: stronger effect = lower value. An outline of the steps: (§1)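 HEK293 cells mixed with RealTime-Glo reagents (NanoLuc plus cell-permeant prosubstrate) at 600 cells/well, preincubated 5 h at 37 C/5% CO2, then given 23 nL compound in DMSO. Nonlytic luminescence from viable cells was read at 0, 8, 16, 24, 32 and 40 h.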

Assay [4] can be described thus: qHTS RealTime-Glo MT Cell Viability Assay in HepG2 cells - 32 hour (AID 1224877). Also: nearly all actives have a fitted effect of over 55% in size. In a few lines:
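HepG2 cells (600/well) were dispensed with RealTime-Glo reagents, incubated 5 h at 37 °C, then treated with compounds in DMSO for up to 40 h. Nonlytic NanoLuc luminescence reflecting viable cells was read at each stated time point.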

Assay [5] in a line: A CellTox Green Cytotoxicity Assay to monitor cytotoxicity in HepG2 cells - 24 hour (AID 1224878). Also: nearly all actives have a fitted effect of over 45% in size. Also: potency is read from the fitted curve at half-maximal effect. In a few lines:
(§2)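 HepG2 cells were seeded together with the CellTox Green dye at 600 cells/well, left 5 h at 37 C/5% CO2, then given compounds in DMSO. Fluorescence from dye bound to dead-cell DNA was read repeatedly over 40 h of treatment at 37 C.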

Assay [6] is described as follows: A CellTox Green Cytotoxicity Assay to monitor cytotoxicity in HepG2 cells - 40 hour (AID 1224879). Also: nearly all actives have a fitted effect of over 40% in size. Also: potency is read from the fitted curve at half-maximal effect. An outline of the steps:
as §2

Assay [7] is described as follows: qHTS RealTime-Glo MT Cell Viability Assay in HEK293 cells - 0 hour (AID 1224880). Also: top concentration of the series differs between compounds; nearly all actives have a fitted effect of over 45% in size. In a few lines: as §1
Assay [8] can be described thus: A CellTox Green Cytotoxicity Assay to monitor cytotoxicity in HepG2 cells - 16 hour (AID 1224876). Also: nearly all actives have a fitted effect of over 45% in size. Also: potency is read from the fitted curve at half-maximal effect. In a few lines:
as §2

Assay [9] is described as follows: A CellTox Green Cytotoxicity Assay to monitor cytotoxicity in HEK293 cells - 40 hour (AID 1224871). Also: nearly all actives have a fitted effect of over 45% in size. Also: potency is read from the fitted curve at half-maximal effect. In a few lines: (§3)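 HEK293 cells premixed with CellTox Green dye were seeded at 600 cells/well and left 5 h at 37 C/5% CO2 before pin transfer of 23 nL compound in DMSO. Fluorescence from dye bound to dead-cell DNA was read during 40 h treatment.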
Assay [10] can be described thus: A CellTox Green Cytotoxicity Assay to monitor cytotoxicity in HEK293 cells - 24 hour (AID 1224875). Also: nearly all actives have a fitted effect of over 45% in size. Also: potency is read from the fitted curve at half-maximal effect. As to activity change: series mostly up to about 77 µM. An outline of the steps:
as §3

Each structure is given as a SMILES string. Several values for one entry are separate records, joined by “and”; a condition that tells them apart may be missing. Equal values may be shown once. Records with an inconclusive call do not appear. More than one record can exist for a structure, and the calls need not agree. Activity calls are given as the source filed them. Calls follow the shape of the dose curve; as a rule, active = well fitted curve in the direction sought with a large enough effect in the repeat runs; inconclusive = weak or mixed curves; inactive = no such curve, though single readings can be large; an effect the other way counts as inactive or inconclusive.
% is scaled to controls: 0 for no effect and ±100 for the full control effect.

Regarding `C[C@H]1C[C@@H](O)CC(C)(C)C1`, the Potency entry in assay [1], in [2], in assay [4], in [5], in assay [6] and in assay [7] was “inactive” throughout. Besides, in assay [3], the max response is -10.6% (inactive).
Turning to `CCN(CC)CCNC(=O)c1cc(S(C)(=O)=O)ccc1OC`, the Potency result in assay [2], in assay [8], in [4], in assay [5], in [6] and in [7] was “inactive” throughout.
For the compound `O=C(O)CCCl`, the Potency result in assay [9], in assay [2], in assay [10], in assay [8], in [4] and in assay [5] was “inactive” in each case. The Potency result in [6] and in [7] was “inactive” in each case.
For `CC(=O)Nc1ccc(S(N)(=O)=O)cc1`, the Potency entry in assay [9], in [2], in assay [10], in [8], in [4] and in [5] was “inactive” in each case. Also, the Potency entry in assay [6] and in [7] was “inactive” throughout. Besides, the max response in assay [3] is 14.7% (inactive).
Turning to `Cc1[nH]c(=O)c(C#N)cc1-c1ccc2nccn2c1`, the Potency entry in assay [9], in assay [2], in assay [10], in assay [8], in assay [4] and in [5] was “inactive” in each case. Further, the Potency entry in assay [6] and in assay [7] was “inactive” in each case.
On to `Nc1nc2c(ncn2COC(CO)CO)c(=O)[nH]1`, for which the Potency entry in assay [9], in assay [10] and in [6] was “inactive” each time.
`O=C1CC2CC1C1CCCC21` (stereo unspecified): the Potency result in assay [1], in assay [2], in assay [8], in assay [4] and in assay [6] was “inactive” each time. Also, the max response in assay [3] was -4.86% (inactive).
As for `Cc1nc2c([nH]1)c(=O)n(C)c(=O)n2Cc1ccco1`, the Potency entry in [9], in assay [2], in assay [10], in assay [8], in [4] and in assay [6] was “inactive” each time.
In the case of `O=c1cc(-c2ccccc2)oc2ccccc12`, the Potency is 19.5 µM (active) and 6.88 µM (active) in assay [1]; 11 µM (active) and 14.8 µM (active) in assay [3]; “inactive and 43.6 µM (active)” in assay [6]. The Potency result in [2], in [10], in assay [8], in assay [4] and in assay [5] was “inactive” in each case.
`CCCCCCCCCCCC`: the Potency entry in assay [9], in [2], in assay [10], in assay [8], in assay [4] and in assay [5] was “inactive” throughout. Also, the Potency result in assay [6] and in [7] was “inactive” each time.
Regarding `CN(C)CCCSc1ccccc1NC(=O)/C=C/c1ccccc1`, the Potency in assay [9] is 19 µM (active); in assay [10], 19 µM (active); in assay [8], 21.3 µM (active); in [5], 19 µM (active); in assay [6] it was 19 µM (active). For the same compound, the Potency entry in [2], in assay [4] and in [7] was “inactive” each time.
Turning to `CCS(=O)(=O)c1ccc(OC)c(C(=O)OC)c1`, the Potency result in [9], in assay [2], in assay [10], in assay [8], in [4] and in assay [6] was “inactive” each time. The Potency result in assay [7] was “inactive”. In addition, the max response in assay [3] is 5.71% (inactive).
`CC(=O)N(CC(O)CO)c1c(I)c(C(=O)NCCO)c(I)c(C(=O)NCC(O)CO)c1I` (stereo unspecified): the Potency result in assay [9], in assay [2], in [10], in assay [8], in assay [4] and in [6] was “inactive” throughout. For the same compound, the Potency entry in [7] is “inactive”.
Regarding `OC(CCN1CCCCC1)(c1ccccc1)C1CC2C=CC1C2` (stereo unspecified), the Potency entry in assay [1], in assay [2], in assay [10], in assay [4], in assay [5] and in [6] was “inactive” in each case. Further, the Potency entry in assay [7] was “inactive”. In addition, the max response in [3] was -10.3% (inactive).
Regarding `CCCCCCCCCCCCCC=O`, the cytotoxicity increase in assay [9] was 0.449% [at 6.97 µM] (inactive); in [8], 1.97% [at 6.97 µM] (inactive); in assay [6], 0.942% [at 6.97 µM] (inactive). In assay [2], the viability change, negative = cytotoxic was 0.248% [at 6.97 µM] (inactive). Also, the max response in assay [3] was 5.19% (inactive). The activity change in assay [10] was -4.12% [at 6.97 µM, stronger effect = higher value] (inactive). Besides, the activity change, negative = cytotoxic in assay [4] was -9.48% [at 6.97 µM] (inactive). In [5], the cytotoxicity is 1.56% [at 6.97 µM] (inactive). Also, the activity change, negative = cytotoxicity in assay [7] was 8.28% [at 6.97 µM] (inactive).
For the compound `CC(C)(c1ccc(O)cc1)c1ccc(O)cc1`, the Potency entry in assay [9] is “inactive and 17.7 µM (active)”. In addition, the Potency result in assay [2], in assay [10], in assay [8], in assay [4], in assay [5] and in assay [6] was “inactive” in each case. In addition, the Potency entry in [7] is “inactive”.
With `CCCCNC(=O)NCCCC`, the Potency result in assay [9], in assay [2], in assay [10], in assay [8], in assay [4] and in [5] was “inactive” throughout. The Potency result in [6] and in assay [7] was “inactive” in each case. In [3], the max response is -3.77% (inactive).
For `O=C1CCCC(=O)C1`, the Potency result in assay [9], in [2], in [10], in [8], in [4] and in assay [6] was “inactive” each time. The max response in assay [3] was 1.44% (inactive).
Take `N[C@H]1CN(c2c(F)cc3c(=O)c(C(=O)O)cn(C4C[C@H]4F)c3c2Cl)CC12CC2` (stereo partly specified): the Potency entry in [9], in assay [2], in assay [10], in [8], in assay [4] and in [6] was “inactive” throughout. Further, in assay [7], the Potency entry was “inactive”. Also, the max response in [3] is 11.4% (inactive).
On to `COC(=O)c1c(Cl)c(Cl)c(C(=O)OC)c(Cl)c1Cl`, for which the Potency result was “inactive and 38.9 µM (active)” in assay [9]; “inactive and 77.6 nM (active)” in [8]. Besides, the Potency entry in assay [2], in assay [4], in assay [5] and in [7] was “inactive” throughout. Also, in assay [3], the max response was -27.2% (inactive).
As for `CN1CC(=O)NC1=N`, the Potency result in [9], in assay [2], in assay [10], in assay [8], in assay [4] and in [5] was “inactive” throughout. Further, the Potency entry in assay [6] and in [7] was “inactive” throughout. The max response in assay [3] is 9.12% (inactive).
As to `CN1CCC(=C2c3ccccc3CC(=O)c3sccc32)CC1`, the Potency result in assay [9], in assay [2], in assay [10], in [8], in assay [4] and in assay [5] was “inactive” each time. Further, the Potency entry in assay [6] and in assay [7] was “inactive” in each case.
Take `CC(C)NC(=O)NC(C)C`: the Potency entry in assay [9], in [2], in assay [10], in assay [8], in [4] and in [6] was “inactive” throughout. Moreover, the Potency result in assay [7] is “inactive”. Moreover, in assay [3], the max response is 4.41% (inactive).
`CCn1nc(C(=O)O)c(=O)c2cc3c(cc21)OCO3`: the Potency entry in assay [9], in assay [2], in assay [10], in assay [8], in [4] and in assay [6] was “inactive” in each case. In [7], the Potency entry is “inactive”. Besides, the max response in assay [3] is 4.37% (inactive).

Source of the values: PubChem BioAssay (Tox21).
